FECH block – inhibitors of human ferrochelatase, primary screen, biochemical, purified FECH, Ni-mesoporphyrin absorbance; calls only at 10 µM (by protocol); Ni-mesoporphyrin absorbance 550 nm; actives 3.3% (n = 20,000); Ferrochelatase, mitochondrial (Homo sapiens), P22830;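 active = enzyme reaction rate more than 3 SD below the solvent-only control wells on the same plate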;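 also: lower slope than DMSO wells means FECH inhibition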
Target sequence (P22830 whole entry, looked up): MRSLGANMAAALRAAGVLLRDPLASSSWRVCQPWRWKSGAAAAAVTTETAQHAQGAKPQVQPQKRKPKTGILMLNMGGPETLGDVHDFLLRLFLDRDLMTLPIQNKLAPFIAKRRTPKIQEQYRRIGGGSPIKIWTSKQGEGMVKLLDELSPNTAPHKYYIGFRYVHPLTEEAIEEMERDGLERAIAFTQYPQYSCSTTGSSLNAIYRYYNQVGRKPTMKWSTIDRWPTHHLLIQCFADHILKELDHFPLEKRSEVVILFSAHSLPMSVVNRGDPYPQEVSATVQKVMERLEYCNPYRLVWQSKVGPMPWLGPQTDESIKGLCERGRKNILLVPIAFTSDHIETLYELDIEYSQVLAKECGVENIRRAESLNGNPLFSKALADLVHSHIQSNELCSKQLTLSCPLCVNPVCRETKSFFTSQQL
The depositor's hits bear a star; i = inactive; + = active, no number. Only a selection was taken, and hits are over-represented in it overall.

SMILES	FECH block
O=S(=O)(c1ccc(Br)cc1)N1CCN(c2cc(-c3cccc(F)c3)ncn2)CC1	i
COCc1nc2cccnc2n1C1CCN(S(=O)(=O)c2ccc(OC)c(OC)c2)CC1	i
COc1ccc(Nc2nc(N3CCN(CCO)CC3)nc3c2cnn3-c2ccccc2)cc1	i
Cc1ccc(N(Cc2nc3nc(C)cc(C)n3n2)S(=O)(=O)c2ccccc2)cc1	+
CC[C@@]12C[C@H]3C[C@@](O)(C1)C[C@](C(=O)NCCC(=O)Nc1nccs1)(C3)C2	i
CCOC(=O)c1cc2ccsc2n1CC(=O)Nc1c(C)cccc1C	i
NS(=O)(=O)c1ccc(NC(=O)c2ccc(=O)n(Cc3ccc(Cl)cc3)c2)cc1	i
Cc1cnccc1N1CCCN(c2nc(N(C)C)nc3c2CCNC3)CC1	i
COC(=O)c1ccc(NS(=O)(=O)c2cc(N3C(=O)CCS3(=O)=O)ccc2OC)cc1	i
CN1CC(=O)N(CC(=O)Nc2ccc(F)c(Cl)c2)c2ccccc2C1=O	+
Cc1ccc(CN2CCCN(CC(=O)Nc3c(C)cc(C)cc3C)S2(=O)=O)cc1	+
COc1cccc(NC(=O)c2nc3ccccc3n(C)c2=O)c1	i
Cc1ccc(Cl)cc1NC(=O)N1CCC(n2cnc3cccnc32)CC1	i
O=C(CN1C(=O)C2CCCCN2C(=O)c2ccccc21)N1CCN(c2ccc(F)cc2)CC1 (stereo not given)	i
COCCCNc1nc(Nc2cccc(Cl)c2)c2cnn(-c3ccccc3)c2n1	i
O=C1c2ccccc2C(=O)N1c1nc2n(n1)C(c1ccccc1)C=C(c1ccc(Cl)cc1)N2 (stereo not given)	i
CCC(=O)Nc1ccc(S(=O)(=O)NCc2nc3cccnc3n2C2CCCCC2)cc1	i
Cc1ccc(C2=CC(c3ccc(C)cc3)n3nc(NC(=O)c4cccc(C)c4)nc3N2)cc1 (stereo not given)	i
COc1cccc(S(=O)(=O)NCc2nc3cccnc3n2CC(C)C)c1	i
Cc1ccccc1-c1nc2nc(CNC(C)C)cc(=O)n2[nH]1	i
Cc1ccc2cc(-c3noc(CCC(=O)Nc4ccccc4Cl)n3)c(=O)[nH]c2c1	i
Cc1ccc(NC(=O)CN2C(=O)CN(C)C(=O)c3ccccc32)cc1	i
CN(C)C(=O)CN1CCC(c2ccccc2C(=O)O)C1 (stereo not given)	i
CCc1cc(Sc2ccccc2NC(=O)c2ccc(OC)cc2)n2ncnc2n1	i
CCn1ccnc1-c1c(-c2ccccc2)ncn1CCN1CCCCC1CO (stereo not given)	i
SMILES	FECH block
O=C(c1c[nH]c(=O)cn1)N1CCCCC1CCn1ccnc1 (stereo not given)	i
O=S(=O)(c1ccc(Cl)s1)N1CCC(n2c(-c3ccccc3)nc3cccnc32)CC1	i
Cn1c(=O)n(Cc2cccnc2)c(=O)c2cnc(-c3cccnc3)nc21	i
Cc1ccc(NC(=O)CN2C(=O)CCc3cc(S(=O)(=O)N4CCCC4)ccc32)nc1	i
COc1ccc(OC)c(Nc2nc(N3CCOCC3)nc3c2cnn3-c2ccccc2)c1	i
O=C(NCCn1c(-c2ccncc2)nc2cccnc21)Nc1ccccc1Br	i
CN(Cc1ccccc1)c1ncc(NS(=O)(=O)c2cc(F)ccc2F)cc1C(=O)O	i
CC(C)c1ccc2c(c1)-c1ccccc1S(=O)(=O)N2CC(=O)Nc1cccc(F)c1	+
Cc1cccc(CN2CCCN(CC(=O)Nc3cccc(C)c3)S2(=O)=O)c1	i
CCCCN(Cc1ccccc1F)C(=O)c1ccc(=O)[nH]c1	i
CCc1nc2nc(C)[nH]n2c(=O)c1NC(=O)Nc1cccc(Cl)c1	i
CN(C1CCS(=O)(=O)C1)S(=O)(=O)c1ccc(N2C(=O)CCS2(=O)=O)cc1 (stereo not given)	i
CCOc1ccc(NC(=O)CN2CCCN(Cc3ccc(C)cc3)S2(=O)=O)cc1	+
CCOc1ccc(S(=O)(=O)N2CCN(c3nc(C)cc(N4CCCC4)n3)CC2)cc1	i
COc1ccc(C(=O)N(Cc2nc3nc(C)cc(C)n3n2)c2ccccc2)cc1	i
O=C(NCc1ccccc1)c1nc[nH]c1C(=O)N1CCCCC1	i
NS(=O)(=O)c1ccc(NC(=O)c2nc(SCc3ccc(F)cc3)ncc2Cl)cc1	i
O=C(CN1CCN(Cc2ccc(F)cc2Cl)S1(=O)=O)NCc1ccccc1	+
CCC(=O)Nc1ccc(Nc2nc(C)cc(N3CCCC3)n2)cc1	i
CCc1c(C)nc2ncnn2c1Sc1ccc(NC(=O)Nc2cc(OC)ccc2OC)cc1	i
CCN(CC)c1nc(Nc2ccc(OC)cc2)c2cnn(-c3ccccc3)c2n1	+
CCOc1ccc(S(=O)(=O)N2CCN(Cc3nc4cccnc4n3-c3cccc(C)c3)CC2)cc1	i
COc1ccc(-c2cc(C(=O)NCc3ccc(F)cc3)[nH]n2)cc1S(N)(=O)=O	i
COc1cccc(NC(=O)CN2CCN(Cc3ccc(C)cc3)S2(=O)=O)c1	+
COc1cccc(CN(c2nc3nc(C)cc(C)n3n2)S(=O)(=O)c2ccc(Cl)cc2)c1	i
SMILES	FECH block
COc1ccc(S(=O)(=O)NCCn2c(C(F)(F)F)nc3cccnc32)cc1OC	i
CCCc1cc(Sc2ccc(NC(=O)Nc3ccc(OC)c(OC)c3)cc2)n2ncnc2n1	i
CCCC(=O)N(Cc1nc2nc(C)cc(C)n2n1)c1cccc(C)c1	+
Cc1ccccc1C1=CCN(c2ncc(NS(=O)(=O)c3ccc(F)c(F)c3)cc2C(=O)O)CC1	i
O=C(NC1CCCCC1)c1nc[nH]c1C(=O)NC1CCCC1	i
CC(=O)N1c2ccc(S(=O)(=O)N(C)CC(=O)Nc3ccc(S(N)(=O)=O)cc3)cc2CC1C (stereo not given)	i
COc1ccc(OC)c(NC(=O)CSCc2nc(-c3ccccc3)no2)c1	i
COc1ccc(CN2CCN(C(=O)c3nc4ccccc4n(C)c3=O)CC2)c(OC)c1OC	+
Cc1ccc(-c2nc3cccnc3n2CCNS(=O)(=O)c2ccc(C)c(C)c2)cc1	+
CCn1nc(-c2nc3c([nH]2)CC(C)(C)CNC3=O)c2ccccc21	i
CCOC(=O)c1cc2n(n1)CC(C)(C(=O)NCCC(C)C)N(c1cc(C)cc(C)c1)C2=O (stereo not given)	+
COc1ccc(CNS(=O)(=O)c2cc(N3C(=O)CCS3(=O)=O)ccc2C)cc1OC	+
Cc1cnc(C)c(N2CCCC(CO)(Cc3cccc(Cl)c3)C2)n1 (stereo not given)	i
Cn1c(CCc2ccccc2NC(=O)C2CCCN(S(=O)(=O)N3CCCC3)C2)nc2ccccc21 (stereo not given)	i
OCCCNc1nc(Nc2ccc3c(c2)OCO3)c2cnn(-c3ccccc3)c2n1	i
COc1cccc(NC(=O)C2CCN(c3ccc(-c4ccc(C)cc4)nn3)CC2)c1	i
CC(C)C(=O)Nc1nc2n(n1)C(c1ccc(Cl)cc1)C=C(c1ccc(Cl)cc1)N2 (stereo not given)	i
O=C(c1csc(S(=O)(=O)NCc2ccco2)c1)N1CCCC1	i
Cc1cccc(N(CC(=O)NCCN2CCNC2=O)S(C)(=O)=O)c1	+
O=C(CCCn1nnc(-c2ccc(F)cc2)n1)Nc1cnc2n1CCCC2	i
Cc1ccc(-c2cc(Nc3ccc(Cl)c(C(F)(F)F)c3)nc(C)n2)cc1	i
Cc1ccc(C2=CC(c3ccccc3Cl)n3nc(NS(C)(=O)=O)nc3N2)cc1 (stereo not given)	i
CCCc1c(C)nc2ncnn2c1Sc1ccccc1NC(=O)c1ccco1	i
Cc1ccc(S(=O)(=O)N(Cc2ccccc2C)c2nc3nc(C)cc(C)n3n2)cc1	+
Cc1ccc(Nc2cc(C)nc(Nc3ccc(NC(=O)C(C)C)cc3)n2)cc1	i
Cc1ccccc1NCc1nc2nc(C)c(Cc3ccc(Cl)cc3)c(=O)n2[nH]1	i
CCn1c(C2CCN(C(=O)c3cc(C(C)C)[nH]n3)CC2)n[nH]c1=O	i

From PubChem
